In article PMC10668032, “Altered binding affinity of SIX1-Q177R correlates with enhanced WNT5A and WNT pathway effector expression in Wilms tumor” one finds binding signal data, which are given here for 172 sequences.

In all, about 33,000 sequences were measured (“e-score”: median about -0.05, highest 2% from about 0.38 on). What follows is part of a selection rich in the highest values, with near analogues and random picks from the rest.

This experiment has as its target T1, SIX1-Q177R homeodomain (human, UniProt Q15475 108-198, Q177R).
T1 sequence: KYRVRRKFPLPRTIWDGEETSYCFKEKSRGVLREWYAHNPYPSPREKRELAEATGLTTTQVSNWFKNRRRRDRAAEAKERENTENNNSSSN
The experiment can be described thus: universal protein binding microarray; Universal all-10-mer PBM (8x60K, AMADID 030236), 300 nM GST-tagged protein, Alexa Fluor 488 anti-GST; buffer, salt, pH and temperature not stated (as in Berger); high values mean tight binding. The following applies: protein: ivt; tags: N-terminal GST; dsDNA, one strand shown. A digest of the protocol:
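After in vitro transcription/translation, GST-tagged homeodomains were quantified against a recombinant GST standard curve by anti-GST western blot. They were then placed in duplicate at 300 nM final concentration on universal 'all 10-mer' protein binding microarrays of 8×60K format.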
As for CACACATA, the binding signal was 0.15 ± 0.0738 E-score. For the sequence ATGACTCC, the binding signal stood at 0.273 ± 0.00839 E-score. Regarding GGCCACAC, the binding signal was found to be 0.233 ± 0.0102 E-score.

Regarding AGCGTGTC, the binding signal is 0.393 ± 0.00925 E-score. For CAAGTGTC, the binding signal turned out to be 0.379 ± 0.0101 E-score. For GTGACACA the value was 0.333 ± 0.0417 E-score; for ATGATCCC, 0.251 ± 0.0242 E-score; for ACACGCCT, 0.416 ± 0.0145 E-score.

Regarding AGTGTTCC, the binding signal is 0.334 ± 0.0173 E-score. Under CACACCTA stands 0.333 ± 0.00896 E-score; under ACCCAGAA, 0.179 ± 0.00761 E-score. CACTAGGG: the binding signal was 0.201 ± 0.0297 E-score. For GAAGTGTC the value was 0.387 ± 0.0118 E-score; for ACACGCAC, 0.4052 ± 0.00394 E-score; for ATAAGCAC, 0.166 ± 0.0125 E-score. Regarding CGGATCCG, the binding signal stood at 0.183 ± 0.00497 E-score. Under ACCCCCTG stands 0.328 ± 0.0317 E-score; under CACTCATA, 0.195 ± 0.0111 E-score; under GACGTGTA, 0.368 ± 0.0248 E-score. For ATCGTGTC the value was 0.413 ± 0.0104 E-score; for AAACCACA, 0.2156 ± 0.00176 E-score; for CGACACCG, 0.4907 ± 0.00417 E-score. CACTCCTC: the binding signal was 0.201 ± 0.00344 E-score. For CAATGGTG the value was 0.299 E-score; for ACCAGGCA, 0.151 ± 0.0134 E-score. Under GAAAACAC stands 0.383 ± 0.0136 E-score; under GTGTATAA, 0.376 ± 0.0114 E-score; under CAAGCACC, 0.176 ± 0.0183 E-score. On to CACACGGG, for which the binding signal was found to be 0.332 ± 0.0383 E-score. Under CACTTCAC stands 0.154 ± 0.0408 E-score; under ATACCGGG, 0.213 ± 0.0219 E-score.

Turning to ACACTGGA, the binding signal is 0.3915 ± 0.0011 E-score. For ATGTGTCA the value was 0.253 ± 0.0258 E-score; for CGAGTGGA, 0.166 ± 0.0322 E-score; for TGACACAA, 0.298 ± 0.0424 E-score. Turning to CACCGACA, the binding signal was 0.374 ± 0.0291 E-score. On to CCGGGTTC, for which the binding signal turned out to be 0.22 ± 0.0235 E-score. On to CCCCTAGC, for which the binding signal was found to be 0.177 ± 0.00211 E-score.

As to ACCCGATC, the binding signal worked out at 0.253 ± 0.057 E-score. Take GGTATCGA: the binding signal was 0.2937 ± 0.0007 E-score. For AGCGTGTA the value was 0.419 ± 0.0156 E-score; for AAAACACC, 0.437 ± 0.0129 E-score; for CGGGTGGC, 0.178 ± 0.0577 E-score.

In the case of AGTCACAC, the binding signal came to 0.326 ± 0.0101 E-score. Turning to GGCGTACA, the binding signal came out at 0.283 ± 0.0225 E-score. For CATGTACA the value was 0.167 ± 0.0144 E-score; for CACCCGCG, 0.301 ± 0.00786 E-score.

For ACGGAGTC, the binding signal is 0.181 ± 0.0091 E-score. For CCACCGGA the value was 0.203 ± 0.037 E-score; for CGGACACG, 0.373 ± 0.0179 E-score; for ATGGTGTG, 0.405 ± 0.0177 E-score.

As for CCCCGACC, the binding signal was found to be 0.15745 ± 0.000156 E-score. For GACGACCC the value was 0.158 ± 0.0499 E-score; for CGTGTCAC, 0.462 ± 0.0133 E-score; for CGCCACAC, 0.314 ± 0.0118 E-score. For ACTGACAC the value was 0.4777 ± 0.00257 E-score; for CCCCCACA, 0.262 ± 0.0205 E-score; for CACCCACC, 0.252 ± 0.0101 E-score. For GGGGTCAC the value was 0.29 ± 0.0253 E-score; for CACCGTGA, 0.277 E-score; for CACACACA, 0.184 ± 0.063 E-score. Consider CCCCGTCG, for which the binding signal came to 0.161 ± 0.0244 E-score. Turning to CCAGTGTC, the binding signal is 0.431 ± 0.00754 E-score. For CCCGGTCG the value was 0.212 ± 0.00566 E-score; for GATCCCGA, 0.203 ± 0.0172 E-score; for GGGGTTCA, 0.256 ± 0.0435 E-score. For AACGTGTG the value was 0.154 ± 0.0123 E-score; for CCCCCTGC, 0.156 ± 0.0255 E-score; for GCACCACA, 0.154 ± 0.00776 E-score. Under GATAATAC stands 0.1568 ± 0.000269 E-score; under AGAGTCAT, 0.1867 ± 0.000552 E-score; under CCGAGTGA, 0.156 ± 0.00131 E-score. In the case of CTTCACAC, the binding signal was found to be 0.278 ± 0.0221 E-score. Under CGAGTCAC stands 0.196 ± 0.0324 E-score; under AGTATACA, 0.235 ± 0.0155 E-score.

GACACATA: the binding signal stood at 0.234 ± 0.0761 E-score. For GAATTACA the value was 0.22 ± 0.0378 E-score. Under AGTTAAGA stands 0.155 ± 0.00537 E-score; under GGTGCCAC, 0.195 ± 0.0196 E-score. For ACCAATAC the value was 0.1574 ± 0.000269 E-score; for AGTCGGTG, 0.297 ± 0.0328 E-score. Regarding GGTGTCTA, the binding signal amounted to 0.468 ± 0.0105 E-score. For the sequence AATATACA, the binding signal amounted to 0.18 ± 0.0323 E-score. Under TGTCATAA stands 0.1985 ± 0.00132 E-score; under AAGTGGTG, 0.337 ± 0.0139 E-score; under CGCCGACA, 0.209 ± 0.0201 E-score. In the case of AACCCCAA, the binding signal turned out to be 0.205 ± 0.00313 E-score. Under ACCCTAAG stands 0.1853 ± 0.00154 E-score; under GGTCCACA, 0.17 ± 0.0089 E-score. For GACACACA the value was 0.334 ± 0.044 E-score; for ACACGAGG, 0.3796 ± 0.00182 E-score. Under ACACTCCT stands 0.391 ± 0.0158 E-score.

Turning to ACCACGTC, the binding signal was 0.182 ± 0.0198 E-score. Under CACAGTGG stands 0.16 ± 0.0343 E-score.

On to CACGGAAA, for which the binding signal is 0.188 ± 0.0559 E-score. Under AGCACCGA stands 0.197 ± 0.00674 E-score; under CACCAACG, 0.335 ± 0.0249 E-score; under GTATCAGA, 0.284 ± 0.0131 E-score. As for CACTATAC, the binding signal is 0.261 ± 0.0244 E-score. Under GTGTTTCA stands 0.357 ± 0.00873 E-score; under GGATACCA, 0.327 ± 0.00751 E-score. Take GGGTGTTA: the binding signal was found to be 0.475 ± 0.00715 E-score. Under CGATCCCC stands 0.303 ± 0.0313 E-score; under GGGGAGTA, 0.256 ± 0.0126 E-score. For the sequence ATTTTACA, the binding signal is 0.19 ± 0.0629 E-score.

For AGGTTACA, the binding signal turned out to be 0.182 ± 0.0252 E-score. Take ACACGGTA: the binding signal was 0.385 ± 0.0298 E-score. Under GCACTACA stands 0.171 ± 0.00501 E-score. Under CAACACTG stands 0.323 ± 0.00702 E-score; under ACACCGGG, 0.4843 ± 0.00112 E-score; under CGACCCCA, 0.233 ± 0.0324 E-score. Take ACACCCTA: the binding signal is 0.4661 ± 0.00184 E-score. As for TACTGACA, the binding signal is 0.22 ± 0.0513 E-score. Regarding GGGGTTAA, the binding signal amounted to 0.198 ± 0.00273 E-score. Under ACCTGGGA stands 0.186 ± 0.00272 E-score; under GAATAACA, 0.151 ± 0.00831 E-score. For TCGTGACA, the binding signal was 0.329 ± 0.0128 E-score.

On to ATGCACCA, for which the binding signal stood at 0.165 ± 0.000877 E-score.

Take ACAGCACC: the binding signal came out at 0.1838 ± 0.000898 E-score.

Consider TCTCAACA, for which the binding signal was found to be 0.219 ± 0.0267 E-score.

For CACTACAC, the binding signal is 0.443 ± 0.00461 E-score. Take ACACGATG: the binding signal stood at 0.3915 ± 0.00105 E-score. Under ACACCGAT stands 0.473 ± 0.00479 E-score; under CACCACGG, 0.226 ± 0.00882 E-score.

For GTATCATA, the binding signal is 0.29 ± 0.00996 E-score. Under AGCCGGTG stands 0.282 ± 0.011 E-score; under ACCCCGAC, 0.265 ± 0.018 E-score. As for GACACTTA, the binding signal was 0.383 ± 0.00709 E-score.

Take CGCCGTAC: the binding signal stood at 0.178 ± 0.00701 E-score. Under ATTCACTC stands 0.151 ± 0.0349 E-score; under CACGAAAC, 0.152 ± 0.0288 E-score. For ACTACTCC the value was 0.163 ± 0.045 E-score; for ACCCAGGG, 0.201 ± 0.0184 E-score; for CACCCCAA, 0.336 ± 0.0263 E-score.

In the case of TACACAAA, the binding signal was 0.247 ± 0.0503 E-score. Regarding ACGATCCG, the binding signal worked out at 0.232 ± 0.0258 E-score.

TCCATGGA: the binding signal was found to be 0.1596 ± 0.000424 E-score. TACACCGA: the binding signal turned out to be 0.4853 ± 0.00441 E-score. In the case of ACAAACAC, the binding signal was found to be 0.379 ± 0.0204 E-score. Regarding CGAACCCC, the binding signal turned out to be 0.238 ± 0.0417 E-score. Consider ATTTGACA, for which the binding signal turned out to be 0.216 ± 0.00896 E-score.

GGTGCAAC: the binding signal was determined as 0.272 ± 0.00472 E-score.

For the sequence GTACACCA, the binding signal is 0.4849 ± 0.00112 E-score. Take GGGTATCA: the binding signal amounted to 0.3904 ± 0.00193 E-score. For AGGTGCGG the value was 0.187 ± 0.0153 E-score; for ATAAGGTG, 0.217 ± 0.0216 E-score; for ACAGACAC, 0.392 ± 0.013 E-score. Under ATAACACC stands 0.479 ± 0.0087 E-score; under CACCGCCC, 0.3 ± 0.0125 E-score. For CGTGTAAG the value was 0.428 ± 0.0306 E-score. Turning to AGGGACAC, the binding signal turned out to be 0.402 ± 0.019 E-score. Under CGCCGCCG stands 0.208 ± 0.031 E-score; under GTAGAGTA, 0.2533 ± 0.000997 E-score. Turning to ATGACCCG, the binding signal worked out at 0.2 ± 0.00637 E-score. For CCCGACCC the value was 0.187 ± 0.0176 E-score; for CCCTCTGA, 0.153 ± 0.0264 E-score.

As to AAGTGTAT, the binding signal was determined as 0.317 ± 0.0537 E-score. Take CACCTGCG: the binding signal is 0.26 ± 0.0138 E-score. For CCCGATGA the value was 0.16 ± 0.00231 E-score; for ACGGAACA, 0.212 ± 0.00638 E-score. For GCACCGTA the value was 0.201 ± 0.0112 E-score. CACCCATC: the binding signal amounted to 0.277 ± 0.0196 E-score. For GCACCCCC the value was 0.311 ± 0.046 E-score; for GTAACACA, 0.223 ± 0.0443 E-score. Under CATTGGGG stands 0.162 ± 0.00379 E-score. Consider CGGTGTCC, for which the binding signal is 0.489 ± 0.00456 E-score. For CCGTATCA the value was 0.245 ± 0.0466 E-score; for CACTACGC, 0.166 ± 0.0306 E-score; for CTCCCGCA, 0.155 ± 0.0331 E-score. For ATACCCAC the value was 0.196 ± 0.0233 E-score; for ATCGAGGG, 0.167 ± 0.00486 E-score. Under ACCAGGTA stands 0.241 ± 0.0242 E-score.
